Inconclusive results are not listed. A call without a number means that no potency is given here. Calls of active or inactive are those of the source. Calls come from the whole dose curve.

Test system in one test: not listed separately
The test can be described thus: Natriuretic polypeptide receptor (hNpr1) antagonism - Pilot counterscreen GloSensor control cell line (AID 1347045). Note: potency is the fitted concentration of half-maximal effect. As to conditions: HEK293 cGMP GloSensor cells, SNP-stimulated luminescence, 20 min; series mostly up to 38.3 µM. The method, boiled down: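 The SNP-driven cGMP luminescence signal (50 uM, 20 min, room temperature) was measured in GloSensor HEK293 control cells. Compounds were tested as a LOPAC titration series and preincubated for 30-50 min.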
For orientation: Counterscreens check selectivity or assay interference.
Turning to `Ic1ccccc1CNC1C2CCN(CC2)C1C(c1ccccc1)c1ccccc1` (centres undefined), the Potency is 13.1 µM (active).
Still for that read-out and setting: the value for `CCCCCCCCCCCCCC(=O)O[C@@H]1[C@@H](C)[C@@]2(O)[C@@H](C=C(CO)C[C@@]3(O)C(=O)C(C)=C[C@@H]23)C2C(C)(C)[C@@]21OC(C)=O` (some centres undefined) was “inactive”; that for `C[C@H](N)CN1CCc2ccc(Br)cc21` was “inactive”.
Still for that read-out and setting: the value for `CCCn1c(=O)c2[nH]c(C3CCCC3)nc2n(CCCOC(=O)c2ccc(S(=O)(=O)F)cc2)c1=O` was “inactive”.

The next test deals with Atrial natriuretic peptide receptor 1 (Homo sapiens) (UniProt P16066). The test can be described thus: Natriuretic polypeptide receptor (hNpr1) antagonism - Pilot screen (AID 1347049).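 Note: HEK293 cells with hNpr1 and GloSensor cGMP luciferase stimulated by 0.1 nM hNppA; agonist-evoked cGMP luminescence read 20 min after hNppA addition.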 The note with it: hNpr1 cells, antagonist mode cGMP read-out; series mostly up to 57.5 µM. The method, boiled down: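 Cells expressing receptor plus cGMP biosensor are seeded and incubated overnight at 37C, then loaded with GloSensor reagent (2% final) at room temperature for 2 h. Library compounds go on for 30 min. A pre-read precedes agonist (hNppA, 0.1 nM final) and a 20-min readout.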
Atrial natriuretic peptide receptor 1 (Homo sapiens), sequence (P16066 whole entry, looked up): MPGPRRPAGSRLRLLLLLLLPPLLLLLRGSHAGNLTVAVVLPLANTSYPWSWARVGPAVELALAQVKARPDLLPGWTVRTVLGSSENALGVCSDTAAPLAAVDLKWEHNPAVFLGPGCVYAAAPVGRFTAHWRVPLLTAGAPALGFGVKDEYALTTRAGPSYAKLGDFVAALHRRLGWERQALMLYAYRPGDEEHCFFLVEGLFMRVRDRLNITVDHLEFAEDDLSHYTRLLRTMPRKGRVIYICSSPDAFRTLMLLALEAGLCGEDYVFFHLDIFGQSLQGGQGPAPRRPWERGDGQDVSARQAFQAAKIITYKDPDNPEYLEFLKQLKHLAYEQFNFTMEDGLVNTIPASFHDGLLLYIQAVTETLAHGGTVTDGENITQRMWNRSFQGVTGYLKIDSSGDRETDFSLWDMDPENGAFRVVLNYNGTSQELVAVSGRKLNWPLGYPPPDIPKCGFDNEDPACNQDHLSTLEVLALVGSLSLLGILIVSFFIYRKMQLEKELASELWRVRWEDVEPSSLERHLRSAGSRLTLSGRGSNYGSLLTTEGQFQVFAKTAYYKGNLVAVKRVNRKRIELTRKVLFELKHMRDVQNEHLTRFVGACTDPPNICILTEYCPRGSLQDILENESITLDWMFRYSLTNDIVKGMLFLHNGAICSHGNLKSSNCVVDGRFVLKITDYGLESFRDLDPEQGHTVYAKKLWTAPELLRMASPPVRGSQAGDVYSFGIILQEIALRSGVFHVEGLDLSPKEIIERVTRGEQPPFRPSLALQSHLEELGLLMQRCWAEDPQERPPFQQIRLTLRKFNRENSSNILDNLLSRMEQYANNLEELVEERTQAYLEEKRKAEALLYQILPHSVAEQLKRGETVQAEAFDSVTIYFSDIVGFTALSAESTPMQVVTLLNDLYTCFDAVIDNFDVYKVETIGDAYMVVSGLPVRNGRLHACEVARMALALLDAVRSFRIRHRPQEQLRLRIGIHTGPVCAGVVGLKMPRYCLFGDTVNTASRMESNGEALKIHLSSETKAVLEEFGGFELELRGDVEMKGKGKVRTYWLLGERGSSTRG
Regarding `CN(C(=O)Cc1ccc(Cl)c(Cl)c1)C(CN1CCCC1)c1cccc(OCC(=O)O)c1` (centres undefined), the Potency entry was “inactive”.
Turning to `CC1(C(=O)O)C2CCC(O2)C1(C)C(=O)O` (centres undefined), the Potency result is “inactive”.
Still for that read-out and setting: in the case of `C=CCN1CCc2cccc3c2[C@H]1Cc1ccc(O)c(O)c1-3` it was “inactive”; in that of `COC(=O)N1CCN(C(=O)Cc2ccc(Cl)c(Cl)c2)C(CN2CCCC2)C1` (centres undefined), “inactive”.
Same read-out and setting: the value for `CCCCCCC(C)(C)c1ccc([C@@H]2C[C@H](O)CC[C@H]2CCCO)c(O)c1` was “inactive”; that for `Nc1ccc(CCN2CCN(c3cccc(C(F)(F)F)c3)CC2)cc1` was “inactive”; that for `CN(N=O)c1cc(O)ccc1O` was “inactive”.
The same measure, in the same setting: the value for `C[C@H](N)Cc1cccc(C(F)(F)F)c1` was “inactive”; that for `N[C@@H](Cn1oc(=O)[nH]c1=O)C(=O)O` was “inactive”.
Regarding `CO[C@H]1CC=C2CCN3CCC4=C(CC(=O)OC4)[C@]23C1`, the Potency entry is “inactive”.
Still for that read-out and setting: in the case of `CC(=O)c1c(O)c(C)c(O)c(Cc2c(O)c3c(c(C(=O)/C=C/c4ccccc4)c2O)OC(C)(C)C=C3)c1O` it was “inactive”.
Same read-out and setting: the value for `Cc1o[nH]c(=O)c1CC(N)C(=O)O` (centres undefined) was “inactive”; that for `C[N+]1(C)CCc2cc3c(cc2[C@H]1[C@@H]1OC(=O)c2c1ccc1c2OCO1)OCO3` was “inactive”.
With `Oc1ccc2c3c1O[C@H]1c4[nH]c5ccccc5c4C[C@@]4(O)C(C2)N(CC2CC2)CCC314` (some centres undefined), the Potency result was “inactive”.
Same read-out and setting: the value for `N#C/C(=C/c1ccc(O)c(O)c1)C(N)=S` was “inactive”.
Still for that read-out and setting: the value for `Oc1ccc2c3c1O[C@H]1c4oc5ccccc5c4C[C@@]4(O)C(C2)N(CC2CC2)CCC314` (some centres undefined) was “inactive”; that for `CNc1ccc2oc(C[C@H]3O[C@@]4(CC[C@H]3C)O[C@H]([C@H](C)C(=O)c3ccc[nH]3)[C@H](C)C[C@H]4C)nc2c1C(=O)O` was “inactive”; that for `NC(C(=O)O)c1cc(=O)[nH]o1` (centres undefined) was “inactive”.
On the same count and under the same terms, the value for `CN1CC[C@@]2(C)c3cc(O)ccc3N(C)C12` (some centres undefined) was “inactive”; that for `CN(N=O)c1ccc(O)c(O)c1` was “inactive”.
Turning to `O=C1C=CC(=O)C=C1`, the Potency result was “inactive”.
Still for that read-out and setting: the value for `NC(=O)COc1c(F)cc(SCCNS(=O)(=O)c2ccccc2)cc1F` was “inactive”; that for `C=CCN1C[C@@H](C)N([C@H](c2ccc(C(=O)N(CC)CC)cc2)c2cccc(OC)c2)C[C@@H]1C` was “inactive”; that for `C=CCN1CCC23c4c5ccc(O)c4O[C@H]2C(=O)CC[C@@]3(O)C1C5` (some centres undefined) was “inactive”.
Still for that read-out and setting: the value for `CCCN1CCc2cc(O)cc3c2[C@H]1Cc1ccc(O)c(O)c1-3` was “inactive”.

(Values after PubChem BioAssay (NCATS).)
